According to PubChem BioAssay (NCI):
Compounds without any hit were thinned out: in the full panel of roughly 79,000, 15% have a hit. A number with no mark means an inactive call. Active and inactive are the calls of the source. Rule as the data show it: active = growth inhibition above about 70%; inactive = the rest.

Experiments:
[1] = NCI Yeast Anticancer Drug Screen. Data for the rad50 strain (AID 155);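 also: 0% = growth of vehicle-only cultures of the same strain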; settings: S. cerevisiae rad50 strain growth inhibition; at 50.0 µM; hits give high values
In short: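 A DNA repair-deficient yeast mutant serves as the test organism; compound-induced growth inhibition is calculated against vehicle-treated cells.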

[2] = NCI Yeast Anticancer Drug Screen. Data for the mec2-1 strain (AID 157); settings: S. cerevisiae mec2-1 strain, at 50.0 µM, hits give high values
In short: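 Readout is yeast growth inhibition, normalised to vehicle-treated controls, in the mec2-1 strain exposed to compound.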

[3] = NCI Yeast Anticancer Drug Screen. Data for the sgs1 mgt1 strain (AID 161);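 also: 0% = growth of cultures given vehicle only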; settings: S. cerevisiae sgs1 mgt1 strain, at 50.0 µM, hits give high values
In short: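 Percent growth inhibition was derived by comparing compound-exposed mutant yeast with vehicle-exposed cultures. The strain carries alterations in DNA damage repair.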

[4] = NCI Yeast Anticancer Drug Screen. Data for the cln2 rad14 strain (AID 165);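 also: 0% = growth equal to vehicle treated cultures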; settings: S. cerevisiae cln2 rad14 strain, at 50.0 µM, hits give high values
In short: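 Relative to vehicle controls, growth inhibition of compound-treated cln2 rad14 yeast was recorded.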

[5] = NCI Yeast Anticancer Drug Screen. Data for the bub3 strain (AID 167); settings: S. cerevisiae bub3 mutant strain, at 50.0 µM, hits give high values
In short: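 Inhibition values come from growth of compound-treated mutant yeast normalised to vehicle-treated controls.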

[6] = NCI Yeast Anticancer Drug Screen. Data for the mlh1 rad18 strain (AID 175); settings: S. cerevisiae mlh1 rad18 strain growth inhibition; at 50.0 µM; hits give high values
In short: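 Test agents were incubated with a yeast strain of defined genotype (DNA damage repair defect). Inhibition of growth was derived by comparison with vehicle-exposed cultures.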

| SMILES | growth inhibition [1] [%] | growth inhibition [2] | growth inhibition [3] [%] | growth inhibition [4] [%] | growth inhibition [5] [%] | growth inhibition [6] [%] |
| --- | --- | --- | --- | --- | --- | --- |
| CCCCCCCCC(Cl)C(Cl)CCCCCCCC(=O)OC (centres undefined) | -30.2 | -33% | -20.3 | -13.8 | -5.15 | -22.1 |
| COc1ccc(CNc2cnc3cc(N)ccc3n2)cc1OC | -12.3 | -34.5% | -37.5 | 3.15 | -19.3 | -16.4 |
| CC(C)(c1ccc(O)c(Cl)c1)c1cc(Cl)c(O)c(S(=O)(=O)O)c1 | 10.8 | 4.8% | 27.2 | 22.3 | 1.15 | -11.2 |
| CN(N)c1cc(=O)n(C)c(=O)n1C | -1.35 | -1.2% | -10.7 | -45.1 | -3.05 | 15.6 |
| CCCCCCCCCC(=O)N/N=C/c1ccccc1Cl | 9.95 | 36.1% | 29.6 | -9.5 | 19.3 | 30.4 |
| CN(C)N1C(=C(C#N)C#N)C(c2ccccc2)CC1C#N (centres undefined) | 9.55 | 12.9% | -22.8 | 13.2 | -25.8 | -41.5 |
| N#C/C(=C1/Sc2c(nc[nH]c2=O)N1c1ccccc1)c1nc2ccccc2[nH]1 | -34.6 | -14.4% | -51.9 | -8.1 | -40 | -41.9 |
| C[N+](C)(CCS(=O)(=O)[O-])C1CCCCC1 | -6.65 | -8.7% | -8.9 | -23.1 | 6.75 | -12.8 |
| Cc1cnc2cccc(C)c2c1Cl | -29.5 | 0.05% | 10.3 | -16.4 | 8.3 | -3.3 |
| COC(=O)[C@H]1O[C@H]1c1cccc[n+]1[O-] | 10.1 | -2.4% | 3.9 | -24.6 | 9.3 | -0.9 |
| CCOC(=O)CCCC(NC(=O)c1ccc(N2CCN(c3c(N)nc(N)nc3NC)CC2)cc1)C(=O)OCC (centres undefined) | 9.95 | 5.75% | -0.4 | 6.55 | -3.95 | -2.3 |
| COC(=O)/C=C/CCOS(C)(=O)=O | 9.6 | -35% | 0.55 | -39 | -3.25 | 16.5 |
| COCC12CCC(OC)C34C5CC6(O)C(OC)CC(OC(C)=O)(C5C6OC(=O)c5ccccc5)C(C(OC)C13)C4N(C)C2 (centres undefined) | -24.5 | -23.8% | -26.5 | -8.9 | -1.45 | -77.5 |
| NC(=O)N/N=C(\Cc1nc2ccc(Cl)cc2[nH]c1=O)C(=O)Nc1ccc(Cl)cc1Cl | 11.9 | 11.8% | 7.2 | -30.1 | -0.85 | 15.2 |
| Fc1cccc2c1Cc1ccccc1-2 | 5.75 | -8.65% | -21.3 | -58.7 | -1.85 | 17.3 |
| CC(=O)NCCc1ccc(OCc2ccccc2)cc1 | -7.15 | 2.25% | 3.7 | -51.5 | -19.4 | -1.45 |
| CNc1ccc([N+](=O)[O-])cc1C(=O)OC | 8 | -6.1% | -8.55 | -46.2 | -22.9 | 22.9 |
| O=S(=O)(Cl)c1ccc(I)cc1 | -5.2 | -21.2% | -12.3 | 22.4 | -2.2 | -20.6 |
| COC1(OC)CCC2C1C1CCC(OC)(OC)C21 (centres undefined) | 1.7 | -3.35% | 11.3 | 8.75 | 3.4 | -17.4 |
| CN1CCC(C[CH2][Sn]([c]2ccccc2)([c]2ccccc2)[c]2ccccc2)CC1 | 51.1 | 99.3% (active) | 50.7 | 63 | 49 | 57.5 |

| SMILES | growth inhibition [1] [%] | growth inhibition [2] | growth inhibition [3] [%] | growth inhibition [4] [%] | growth inhibition [5] [%] | growth inhibition [6] [%] |
| --- | --- | --- | --- | --- | --- | --- |
| COc1ccc(OC)c(NC(=O)SC(C)C)c1 | -5.3 | -21.8% | -9.45 | 0.15 | 18.2 | -3.65 |
| N#Cc1c(N2CCCC2)ncn(Cc2ccccc2)c1=O | 0.7 | 12.8% | 0.2 | -30.8 | 7.15 | 4.7 |
| CCC(=O)Oc1ccc(CCC(C)=O)cc1OC | 4.15 | -7.55% | -16.8 | -26.6 | -2.3 | 25.8 |
| Cc1cc(C)c(C(=O)CSC(=N)N)c(C)c1 | -4.45 | 11.3% | 7.5 | -6.6 | 9.55 | 2.4 |
| Nc1ncnc2c1ncn2C[c-]1[c-][c-][c-][c-]1.[Fe].[c-]1[c-][c-][cH-][c-]1 | -4.95 | -23.8% | -11.9 | -40.7 | -15.7 | -8.8 |
| CC(C)n1cnc2c(=O)[nH]c(=O)[nH]c21 | -9.55 | -4.55% | 9.25 | -39.8 | -5.2 | 2.9 |
| CCCCS(=O)(=O)C[N+](C)(CC)CC | 34.1 | -0.7% | -5.45 | -6.85 | -4.65 | 3.45 |
| CCCCCCNC(=O)C1=C(C)NC(C)=C(C(=O)NCCCCCC)C1 | 4.9 | 1.35% | -6.4 | -24.9 | 6.8 | -42.2 |
| NC(=O)N/N=C(/CC1C(=O)Oc2ccccc21)c1ccccc1O (centres undefined) | -8.35 | -4.7% | -9.7 | -14.3 | -24.9 | 14 |
| N#Cc1cnn2ccn(C3OC(CO)C(O)C3O)c12 (centres undefined) | -42.8 | -14.2% | -18.9 | -22.6 | -5.45 | 14.9 |
| CC(C)(C)OC(=O)CC1(C)NC(C(=O)O)C(C)(C)S1 (centres undefined) | 13.3 | -0.65% | -10.9 | -9.75 | 14.8 | 10.8 |
| Cc1ccc(S(=O)(=O)N(C)c2c(N)n(C)c(=O)n(C)c2=O)cc1 | 2.3 | 5.75% | 0.7 | -49.3 | -5.55 | -4.4 |
| C=C(COC(=O)C(C)C)[C@H]1Oc2ccc(C(C)=O)cc2[C@@H]1OC(=O)C(C)C | -11.5 | -3.9% | -15.9 | -9.55 | 0.45 | -23.1 |
| COC(=O)C1C(=O)CC(C)(O)C(C(=O)OC)C1c1ccc(N(C)C)cc1 (centres undefined) | -10.5 | 19.9% | 7.7 | 53 | 15.1 | -25.4 |
| CCCCCCCCCCCCCCCCCC(=O)Oc1c(C(C)CC)cc([N+](=O)[O-])cc1[N+](=O)[O-] (centres undefined) | 13.2 | 25% | 46.2 | 2.85 | 10.1 | 53.9 |
| O=S1(=O)CS(=O)(=O)OCCCCO1 | 10.2 | -5.75% | 4.9 | 13.3 | -9.05 | 7.85 |
| CCCCCCCCCCCCCCCC/C(=C\c1ccc2ccccc2c1)[N+](=O)[O-] | -29.2 | -10.7% | -24.6 | -38.3 | -1.75 | -10 |
| Cc1ccc(-c2cc(=O)c3cc(C)c(C)c(C(=O)O)c3o2)cc1 | 3.15 | 0.25% | 10.8 | 19.9 | 7.1 | 10.8 |
| CCCCCCC(O)CCCCCCCCCCC(=O)O (centres undefined) | -14.3 | 0.1% | 16.4 | -25.4 | -6.8 | 19.7 |
